NRP1-CendR mod – modulators of CendR peptide binding to human neuropilin-1 | 360,000 tested, 0.85% active | FAM-RPARPAR peptide binding to NRP-1, fluorescence polarization | inhibition, % at 25 µM | AID 602438;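 active means inhibition or corrected inhibition above about 18%, plus a signal ratio from 0.5 to 1.5, limit read from the data, passing the limit was not always enough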
FAS-TE inh – FAS thioesterase (human) inhibition; inhibition, % at 15 µM; 360,000 tested, 0.67% active; AID 602261; recombinant FAS-TE, OMFH fluorogenic substrate, fluorescence endpoint;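 active means compounds whose normalised, plate-corrected inhibition of enzyme fluorescence in the single-dose primary screen is 50% or more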
Myeloid diff 2 – myeloid differentiation induction. 360,000 tested, 1% active. calls only at 10 µM. ER-HoxA9 myeloid progenitors, lysozyme-GFP differentiation, flow cytometry;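 active means normalized GFP-positive differentiation at or above the plate's own cutoff, the solvent-only control mean plus 3 SD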;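 further: cells exposed to compound for four days before flow analysis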
NadD block – inhibitors of Staphylococcus aureus NadD; inhibition, % at 20 µM; 360,000 tested, 0.78% active; purified NadD enzyme, colorimetric absorbance read-out; in the data active means inhibition above about 26%
CRFR2-BP antag – antagonists of CRF-binding protein/CRF-R2 receptor complex; HEK293 CRF-R2/CRF-BP, CRF-induced calcium fluorescence; inhibition, % at 11.8 µM; 350,000 tested, 0.59% active;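 active means inhibition of the ligand-induced calcium signal above about 50% at the single tested concentration, limit read from the data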
NadD inh conf – confirmation of Staphylococcus aureus NadD inhibitors; 2,000 tested, 13% active; AID 624309; inhibition, % at 20 µM; purified S. aureus NadD, colorimetric enzyme assay; shares compounds with NadD block; in the data active means inhibition mostly above about 42%, no sharp cut-off; inactive means mostly below about 42%
A number is an active result. An excerpt weighted towards active compounds, which were near 3.6% of everything screened.

Results for O=c1[nH]c2ccc(Cl)cc2c(-c2ccccc2)c1SC(=S)N1CCOCC1 ?
NRP1-CendR mod: inactive; FAS-TE inh: inactive; Myeloid diff 2: inactive; NadD block: 40; CRFR2-BP antag: inactive; NadD inh conf: inactive

What do the screens show for `Cc1ccc(NC(=O)CSc2nc3ccc(Nc4nc(N5CCOCC5)nc(N5CCOCC5)n4)cc3s2)cc1`?
NRP1-CendR mod: inactive; FAS-TE inh: inactive; Myeloid diff 2: inactive; NadD block: 30; CRFR2-BP antag: inactive; NadD inh conf: inactive

Results for CCc1ccc(N2CSC3=C(C#N)C(c4cccs4)CC(=O)N3C2)cc1 (stereo not given) ?
NRP1-CendR mod: inactive; FAS-TE inh: inactive; Myeloid diff 2: inactive; NadD block: 72; CRFR2-BP antag: inactive; NadD inh conf: inactive

Results for CCN(CC)CCn1c(-c2ccc(C)cc2)nc(=S)c2c1CC(C)(C)OC2 ?
NRP1-CendR mod: inactive; FAS-TE inh: inactive; Myeloid diff 2: inactive; NadD block: inactive; CRFR2-BP antag: inactive

What do the screens show for `CCOC(=O)c1ccc(N2C(=O)CC(Sc3nc(C)cc(C)n3)C2=O)cc1` (stereo not given)?
NRP1-CendR mod: inactive; FAS-TE inh: inactive; Myeloid diff 2: inactive; NadD block: inactive; CRFR2-BP antag: inactive

What do the screens show for `CCOc1ccc(C2=C(C=Nc3c(C)n(C)n(-c4ccccc4)c3=O)C(c3ccc(F)cc3)c3ccccc3O2)cc1` (stereo not given)?
NRP1-CendR mod: inactive; FAS-TE inh: inactive; Myeloid diff 2: inactive; NadD block: 45.6; CRFR2-BP antag: inactive; NadD inh conf: inactive

How did CCOc1ccc(NC(=O)CCN2C(=O)c3ccccc3C2=O)cc1 do in these assays?
NRP1-CendR mod: inactive; FAS-TE inh: inactive; Myeloid diff 2: inactive; NadD block: inactive; CRFR2-BP antag: inactive

How did Cc1ccc(-c2cc(-c3ccc(C)o3)nc(N)c2C#N)cc1 do in these assays?
NRP1-CendR mod: inactive; FAS-TE inh: inactive; Myeloid diff 2: active; NadD block: 57.6; CRFR2-BP antag: inactive; NadD inh conf: 62.2

What do the screens show for `Cc1ccc(-c2cc(-c3ccc(Cl)cc3)c(C#N)c(N)n2)o1`?
NRP1-CendR mod: inactive; FAS-TE inh: inactive; Myeloid diff 2: inactive; NadD block: 58.6; CRFR2-BP antag: inactive; NadD inh conf: 70.8

How did COc1ccccc1CNC(=O)[C@H](C)NC(=O)C1CCN(C(=O)[C@@H](N)CCSC)CC1 do in these assays?
NRP1-CendR mod: inactive; FAS-TE inh: inactive; Myeloid diff 2: inactive; NadD block: inactive; CRFR2-BP antag: inactive

How did COc1ccc(NC(=O)CSc2ccc3c4c(cccc24)C(=O)c2ccccc2-3)cc1 do in these assays?
NRP1-CendR mod: inactive; FAS-TE inh: inactive; Myeloid diff 2: active; NadD block: 33; CRFR2-BP antag: inactive; NadD inh conf: inactive

What do the screens show for `COc1cc(OC)cc(-c2c(-c3cccs3)c3cc(-c4ccc(OCc5ccccc5)cc4)ccc3n2C)c1`?
NRP1-CendR mod: inactive; FAS-TE inh: inactive; Myeloid diff 2: inactive; NadD block: 46; CRFR2-BP antag: inactive; NadD inh conf: inactive

What do the screens show for `COc1cccc(CN2CCNC(=O)C2CC(=O)NCCc2ccccn2)c1` (stereo not given)?
NRP1-CendR mod: inactive; FAS-TE inh: inactive; Myeloid diff 2: inactive; NadD block: inactive; CRFR2-BP antag: inactive

What do the screens show for `CNC(=O)c1ccc(NC(=O)CC23CC4CC(CC(C4)C2)C3)cc1`?
NRP1-CendR mod: inactive; FAS-TE inh: inactive; Myeloid diff 2: inactive; NadD block: inactive; CRFR2-BP antag: inactive

How did COc1c2c(c(OC)c3c1c(=O)c1ccccc1n3C)OCO2 do in these assays?
NRP1-CendR mod: inactive; FAS-TE inh: inactive; NadD block: inactive; CRFR2-BP antag: inactive

Results for COc1ccccc1N1CCN(c2nc3ccccc3nc2C(C#N)C(=O)OC(C)C)CC1 (stereo not given) ?
NRP1-CendR mod: inactive; FAS-TE inh: inactive; Myeloid diff 2: inactive; NadD block: 37; CRFR2-BP antag: inactive; NadD inh conf: inactive

How did CCO[C@H]1OC(C(=O)NCc2ccccc2)=C[C@@H](C2CC2)[C@@H]1CCCO do in these assays?
NRP1-CendR mod: inactive; FAS-TE inh: inactive; Myeloid diff 2: inactive; NadD block: inactive; CRFR2-BP antag: inactive

Results for Cc1sc(NC(=O)Cc2ccc3c(c2)OCO3)nc1-c1ccc2c(c1)CCN2C(=O)c1ccc(F)cc1 ?
NRP1-CendR mod: inactive; FAS-TE inh: inactive; Myeloid diff 2: inactive; NadD block: 35; CRFR2-BP antag: inactive; NadD inh conf: inactive

What do the screens show for `CC[C@@H]1CC2=C(C(=O)OC(C)(C)O2)[C@H](c2ccc(F)cc2)O1`?
NRP1-CendR mod: inactive; FAS-TE inh: inactive; Myeloid diff 2: inactive; NadD block: inactive

Results for CCOC(=O)c1ccc(S(=O)(=O)Nc2ccc3cn[nH]c3c2)cc1 ?
NRP1-CendR mod: inactive; FAS-TE inh: inactive; Myeloid diff 2: inactive; NadD block: inactive; CRFR2-BP antag: inactive

What do the screens show for `CSc1nsc(/C=C/Nc2ccc(C(=O)O)cc2)c1C#N`?
NRP1-CendR mod: inactive; FAS-TE inh: inactive; Myeloid diff 2: inactive; NadD block: inactive; CRFR2-BP antag: inactive

What do the screens show for `Nc1scc2c(C(=O)N/N=C/c3ccc(Cl)cc3)nn(-c3ccccc3)c(=O)c12`?
NRP1-CendR mod: inactive; FAS-TE inh: inactive; Myeloid diff 2: inactive; NadD block: 40; CRFR2-BP antag: inactive; NadD inh conf: inactive

Results for CCOCc1c(C(=O)Nc2ccc(OC)nc2)oc2ccccc12 ?
NRP1-CendR mod: inactive; FAS-TE inh: inactive; Myeloid diff 2: inactive; NadD block: inactive; CRFR2-BP antag: inactive

What do the screens show for `CCCN(CCC)S(=O)(=O)c1ccc(C(=O)Nc2nnc(-c3cc(OC)cc(OC)c3)o2)cc1`?
NRP1-CendR mod: 25; FAS-TE inh: inactive; Myeloid diff 2: inconclusive; NadD block: 58; CRFR2-BP antag: inactive; NadD inh conf: inactive

What do the screens show for `CCOC(=O)c1sc2nc(CC(=O)OC)nc(NCC(=O)OC)c2c1C`?
NRP1-CendR mod: inactive; FAS-TE inh: inactive; Myeloid diff 2: inactive; NadD block: inactive; CRFR2-BP antag: inactive

What do the screens show for `CN=c1scc(-c2ccccc2F)n1/N=C/c1ccc(O)c(O)c1O`?
NRP1-CendR mod: inactive; FAS-TE inh: inactive; Myeloid diff 2: inactive; NadD block: inactive; CRFR2-BP antag: inactive

How did Cn1cc(-c2ccccc2C(N)=O)c(=O)c2cc(Cl)ccc21 do in these assays?
NRP1-CendR mod: inactive; FAS-TE inh: inactive; Myeloid diff 2: inactive; NadD block: inactive; CRFR2-BP antag: inactive

Results for CCN(Cc1ccccc1)S(=O)(=O)c1ccc(C(=O)Nc2nnc(-c3ccccc3OC)o2)cc1 ?
NRP1-CendR mod: inactive; FAS-TE inh: inactive; Myeloid diff 2: inactive; NadD block: 54; CRFR2-BP antag: inactive; NadD inh conf: 26

Results for Nc1ncnc2oc(-c3ccco3)c(-c3ccco3)c12 ?
NRP1-CendR mod: inactive; FAS-TE inh: inactive; Myeloid diff 2: inactive; NadD block: 53.8; CRFR2-BP antag: inactive; NadD inh conf: inactive

Assay outcomes as filed in PubChem.
